Data from PubChem BioAssay (NCI).
About 79,000 compounds went through this panel and 15% of them were active in at least one assay; those are over-represented in the sample as a whole. The source made the active and inactive calls. Cut-off read from the data, not from the text of the source: active = growth inhibition above about 70%; inactive = the rest.

Tests used:
[1] = NCI Yeast Anticancer Drug Screen. Data for the rad50 strain (AID 155);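 note: 0% = growth of vehicle-only cultures of the same strain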; conditions: S. cerevisiae rad50 strain growth inhibition, hits give high values
Method in brief: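 Relative growth inhibition (compound vs vehicle) was measured in yeast with a defined repair-gene alteration.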

[2] = NCI Yeast Anticancer Drug Screen. Data for the mec2-1 strain (AID 157); conditions: S. cerevisiae mec2-1 strain, hits give high values
Method in brief: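 Each compound was tested on mec2-1 yeast, a strain altered in DNA damage repair or cell cycle control. Growth inhibition is reported relative to vehicle.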

[3] = NCI Yeast Anticancer Drug Screen. Data for the sgs1 mgt1 strain (AID 161);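 note: 0% = growth of cultures given vehicle only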; conditions: S. cerevisiae sgs1 mgt1 strain, hits give high values
Method in brief: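 Read-out: growth inhibition vs vehicle controls. Cells: mutant yeast strain deficient in DNA damage repair.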

[4] = NCI Yeast Anticancer Drug Screen. Data for the cln2 rad14 strain (AID 165);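 note: 0% = growth equal to vehicle treated cultures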; conditions: S. cerevisiae cln2 rad14 strain, hits give high values
Method in brief: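 Test compounds were added to cln2 rad14 yeast cultures; inhibition of growth was then determined by comparison with vehicle treatment.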

[5] = NCI Yeast Anticancer Drug Screen. Data for the bub3 strain (AID 167); conditions: S. cerevisiae bub3 mutant strain, hits give high values
Method in brief: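 Screening used yeast with an engineered genetic alteration affecting cell cycle control. Compound-exposed cultures were compared with vehicle cultures, and reduced growth was taken as inhibition.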

[6] = NCI Yeast Anticancer Drug Screen. Data for the mlh1 rad18 strain (AID 175); conditions: S. cerevisiae mlh1 rad18 strain growth inhibition, hits give high values
Method in brief: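 Inhibition values reflect reduced growth of mutant yeast versus vehicle-treated controls following compound exposure; the mutations affect DNA damage repair.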

[7] = at 5.0 µM (retest, dose inferred, filed as 0.5)
[8] = at 50.0 µM (retest, dose inferred, filed as 5.0)

Measured: growth inhibition

c1ccc2c(c1)OCC(CNCCNCC1COc3ccccc3O1)O2 (configuration not stated)
inactive: [1]; [7] 51% | [1]; [8] 69% | [2]; [7] 69% | [2]; at 50.0 µM 57.9% | [4]; [7] 45% | [4]; [8] 63% | [5]; [7] 43% | [5]; [8] 55% | [5]; at 50.0 µM 58.3% | [6]; at 50.0 µM 67.2%
active: [1]; at 50.0 µM 72% | [2]; [8] 79% | [3]; [7] 70% | [3]; [8] 86% | [3]; at 50.0 µM 87.5% | [4]; at 50.0 µM 87% | [6]; [7] 75% | [6]; [8] 74%

COC(=O)C1=C(C)NC(C)=C(C(=O)OC)C1c1ccc(NCc2ccccc2)c([N+](=O)[O-])c1
inactive: [1]; [7] 4% | [1]; [8] 59% | [1]; at 50.0 µM 16.9% | [2]; [7] 0% | [2]; [8] 53% | [2]; at 50.0 µM 3.65% | [3]; [7] -1% | [3]; at 50.0 µM 12.3% | [4]; [7] 0% | [4]; at 50.0 µM 0.55% | [5]; [7] 1% | [5]; [8] 68% | [5]; at 50.0 µM 6.45% | [6]; [7] 0% | [6]; at 50.0 µM 40.1%
active: [3]; [8] 73% | [4]; [8] 74% | [6]; [8] 71%

Fc1cccc(NC(=S)SCc2ccc(Cl)cc2)c1
inactive: [1]; [7] 20% | [2]; [7] 15% | [3]; [7] 12% | [4]; [7] -6% | [5]; [7] 10% | [6]; [7] 23%
active: [1]; [8] 98% | [1]; at 50.0 µM 99.4% | [2]; [8] 98% | [2]; at 50.0 µM 99.7% | [3]; [8] 99% | [3]; at 50.0 µM 99.7% | [4]; [8] 99% | [4]; at 50.0 µM 99.5% | [5]; [8] 98% | [5]; at 50.0 µM 99.5% | [6]; [8] 99% | [6]; at 50.0 µM 99.6%

CCN(CC)CCCCNc1ccc(Cl)cc1
active: [6]; at 50.0 µM 71.6%
inactive: [1]; [7] -2% | [1]; [8] 12% | [1]; at 50.0 µM 38.2% | [2]; [7] 1% | [2]; [8] -2% | [2]; at 50.0 µM 39.1% | [3]; [7] -2% | [3]; [8] 18% | [3]; at 50.0 µM 53.9% | [4]; [7] 2% | [4]; [8] -3% | [4]; at 50.0 µM -9.2% | [5]; [7] -1% | [5]; [8] 10% | [5]; at 50.0 µM 44.5% | [6]; [7] -7% | [6]; [8] 8%

Cc1cccc(O)c(=O)c1
active: [1]; [8] 98% | [1]; at 50.0 µM 99.3% | [2]; [8] 99% | [2]; at 50.0 µM 99.5% | [3]; [8] 98% | [3]; at 50.0 µM 99.5% | [4]; [8] 95% | [4]; at 50.0 µM 99.5% | [5]; [8] 98% | [5]; at 50.0 µM 99.4% | [6]; [8] 96% | [6]; at 50.0 µM 99.5%
inactive: [1]; [7] 12% | [2]; [7] -5% | [3]; [7] 2% | [4]; [7] 8% | [5]; [7] 9% | [6]; [7] 9%

CCOC(=O)C(CCOC)C(=O)OCC
active: [1]; [8] 81% | [1]; at 50.0 µM 73.3% | [2]; at 50.0 µM 70.9% | [5]; at 50.0 µM 95.7% | [6]; [8] 72%
inactive: [1]; [7] 4% | [2]; [7] 0% | [2]; [8] 30% | [3]; [7] 1% | [3]; [8] 46% | [3]; at 50.0 µM 43.9% | [4]; [7] 3% | [4]; [8] 65% | [4]; at 50.0 µM 41.8% | [5]; [7] 1% | [5]; [8] 48% | [6]; [7] 5% | [6]; at 50.0 µM 43.6%

FC(F)(F)c1cc(NC(=S)SC2CCCCC2)ccc1Cl
active: [1]; [8] 97% | [2]; [8] 99% | [2]; at 50.0 µM 79.2% | [3]; [8] 98% | [3]; at 50.0 µM 88% | [4]; [8] 97% | [4]; at 50.0 µM 88.8% | [5]; [8] 98% | [5]; at 50.0 µM 85.9% | [6]; [8] 97% | [6]; at 50.0 µM 90%
inactive: [1]; [7] 12% | [1]; at 50.0 µM 41% | [2]; [7] 4% | [3]; [7] 4% | [4]; [7] -16% | [5]; [7] 12% | [6]; [7] 16%

CCCCCCCCCCCCCCCCCC(=O)OCCN1C(=O)c2ccccc2C1=O
active: [4]; at 50.0 µM 71.7%
inactive: [1]; [7] -1% | [1]; [8] 4% | [1]; at 50.0 µM -5.4% | [2]; [7] 10% | [2]; [8] -10% | [2]; at 50.0 µM 9.15% | [3]; [7] 5% | [3]; [8] 12% | [3]; at 50.0 µM 17.7% | [4]; [7] -1% | [4]; [8] -6% | [5]; [7] -4% | [5]; [8] -8% | [5]; at 50.0 µM 44% | [6]; [7] -2% | [6]; [8] -11% | [6]; at 50.0 µM 43.3%

CC(=O)O/C=C1\c2ccccc2CCC1c1ccc2ccccc2c1 (configuration not stated)
inactive: [1]; [7] 7% | [1]; [8] -5% | [1]; at 50.0 µM -4.45% | [2]; [7] -4% | [2]; [8] -13% | [2]; at 50.0 µM -23.9% | [3]; [7] 1% | [3]; [8] 11% | [3]; at 50.0 µM 0.3% | [4]; [7] -19% | [4]; [8] -22% | [4]; at 50.0 µM 1.45% | [5]; [7] 5% | [5]; [8] 4% | [5]; at 50.0 µM 27.9% | [6]; [7] 9% | [6]; [8] 9% | [6]; at 50.0 µM -0.15%
